Compound activity deposited in PubChem BioAssay by Fisher Drug Discovery Resource Center.
hcGAS lum: blocks human cGAS activity; inhibition, % at 12.5 µM; Q8N884; AID 1259398; hit rate 0.081% among 290,000; recombinant h-cGAS, ATP depletion, Kinase-Glo luminescence;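 also: 0% = vehicle reaction and 100% = reaction without DNA for no activity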
mcGAS inh: mouse cGAS inhibition by luminescence | Q8C6L5 | recombinant cGAS, Kinase-Glo ATP depletion luminescence | inhibition, % at 12.5 µM | hit rate 0.15% among 160,000 | AID 1259399;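 also: 0% = negative control wells and 100% = reference inhibitor with no enzyme activity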
Target sequence (Q8C6L5 whole entry, looked up): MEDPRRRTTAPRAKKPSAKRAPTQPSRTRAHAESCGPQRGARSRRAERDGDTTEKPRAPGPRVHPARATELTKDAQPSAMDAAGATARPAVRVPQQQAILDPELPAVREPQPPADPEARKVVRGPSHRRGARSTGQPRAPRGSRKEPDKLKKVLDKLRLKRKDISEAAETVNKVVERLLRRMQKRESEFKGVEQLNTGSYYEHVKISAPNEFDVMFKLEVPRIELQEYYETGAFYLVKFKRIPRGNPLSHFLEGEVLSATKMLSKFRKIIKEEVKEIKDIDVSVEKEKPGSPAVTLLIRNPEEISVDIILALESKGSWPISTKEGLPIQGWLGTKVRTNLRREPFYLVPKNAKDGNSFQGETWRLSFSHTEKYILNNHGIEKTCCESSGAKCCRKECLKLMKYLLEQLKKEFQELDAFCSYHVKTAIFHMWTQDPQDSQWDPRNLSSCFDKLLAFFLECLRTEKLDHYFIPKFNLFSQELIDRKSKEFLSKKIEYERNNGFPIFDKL
NPYLR7 agonist: activates Aedes aegypti NPYLR7 receptor; HEK293T NPYLR7/Galpha15, GCaMP6s calcium fluorescence; hit rate 0.15% among 270,000; activation, % at 10 µM; in the data active = activation above about 40%;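 also: 0% = vehicle and 100% = reference agonist at the receptor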
Numbers without * were called inactive; / = no result shown; ! = a repeat was not active. Compounds with a hit are over-represented: about 0.3% of the library has one in this group of screens. Rule as the data show it, unless noted: active = inhibition above about 40%; inactive = the rest.

SMILES	hcGAS lum	mcGAS inh	NPYLR7 agonist
O=c1oc2c(O)c(O)cc3c(=O)oc4c(O)c(O)cc1c4c23	43.2*	/	-10.2
O=[N+]([O-])c1ccc(Sc2nnnn2-c2ccccc2)c([N+](=O)[O-])c1	-7.1	71.8*	3.0
N[C@@H](Cc1cc(-c2ccc(Cl)cc2Cl)cc(CP(=O)(O)O)c1O)C(=O)O	53.4*	/	-13.1
Cc1ccccc1CN(C)C(C)C(=O)Nc1ccc(C#N)cc1 (stereo not drawn)	4.2	/	-3.4
COc1ccc(-c2cc3c(cn2)nc(NCc2ccccc2)n3C)c(C)c1	-1.7	-5.3	-2.4
O=c1[nH]c2ccc(Cl)cc2o1	-4.1	/	7.1
COc1ccc2c(c1)CCC(=Cc1cc(Br)ccc1OC)C2=O	-2.1	-4.7	-1.2
O=c1[nH]c2c(Br)c(Br)c(Br)cc2o1	34.7	66.1*	11.9
CC(=O)c1cc2cc(Br)cc(Br)c2oc1=O	-2.7	-1.3	3.9
CCn1cc(C(=O)O)c(=O)c2cnc(N3CCNCC3)nc21	-4.4	-7.0	70.5*!
Cc1cc(O)c(CN2CCN(C)CC2)c2c1C(=O)/C(=C/c1cc3ccccc3o1)O2	-7.8	-8.7	7.6
c1ccc2c(-c3cc(NC4CCNCC4)nc4[nH]ccc34)n[nH]c2c1	18.7	-10.9	23.7
COCCCNCc1c(-c2ccccc2)noc1N1CCc2ccccc2C1	-3.3	/	15.2
CCCN(Cc1ccsc1)CC(O)COc1ccccc1 (stereo not drawn)	-4.1	40.6*	26.8
O=[N+]([O-])c1cc(S(=O)(=O)C(F)(F)F)ccc1Sc1nnnn1-c1ccccc1	-7.4	11.9	0.2
O=C(Nc1ccnn1C1CCN(Cc2cccc3cccnc23)CC1)C1CC1	-2.6	-3.1	19.2
CC1CN(c2cc(Oc3ccc(F)cc3Cl)ncn2)CCN1C(=O)/C=C/c1ccccc1 (stereo not drawn)	-6.4	-3.3	-4.0
Cc1ccc(S(=O)(=O)Nc2cc(Sc3ncn[nH]3)c(O)c3ccccc23)c(C)c1	-8.2	40.5*	-5.8
NC(=O)c1ccc(CN(C(=O)c2ccc(Br)s2)C2CC2)cc1	-3.5	/	10.2
Nc1nc(SCC(=O)Nc2ccccc2F)[nH]c(=O)c1NC(=O)c1ccc(F)cc1	-0.1	-2.4	-5.2
COc1ccc(NC(=O)c2ccc(NC(C)C)nc2)cn1	-4.2	-4.8	6.2
O=C(COc1ccc(C2SCCCS2)cc1)NCc1nnc2ccccn12	-4.3	-8.3	2.2
O=C1NC(=S)SC1=Cc1ccc(F)c(F)c1	12.5	36.4	5.9
CCOc1ccc(S(=O)(=O)Nc2cc(Sc3ncn[nH]3)c(O)c3ccccc23)cc1	-6.7	7.9	-10.0
COc1cc(C=C2N=C(c3ccc4c(c3)OCO4)OC2=O)cc2c1OCCO2	-3.8	/	97.5*
SMILES	hcGAS lum	mcGAS inh	NPYLR7 agonist
CCNC(=O)CSc1ccc2c3c(cccc13)C(=O)c1ccccc1-2	2.0	/	36.9
C=CCNc1ccc2c3c(cccc13)C(=O)N(c1ccccc1)C2=O	-6.6	-4.7	99.4*
N#Cc1cc(C(=O)c2cc(Br)ccc2O)cn(-c2ccccc2Cl)c1=O	-5.1	/	42.2
CCOC(=O)C1CCCN(c2nc3nonc3nc2N2CCSCC2)C1 (stereo not drawn)	-9.2	-3.5	44.8*!
CCOC(=O)c1ccccc1NC(=O)CSc1ccc2nnc(-c3ccc(C)cc3)n2n1	-1.3	-4.3	3.6
Cc1ccc(NC(=O)c2cc3n(n2)CCN(Cc2cccc(Cl)c2)C3=O)cc1C	-6.0	-5.1	0.0
CCOCCNC(=O)c1ccc(-n2nc(C(=O)OCC)cc2-c2ccc(OC)cc2)cc1	-2.6	-6.4	1.6
CNC(C)c1ccc(Sc2ccc(C(C)C)cc2)c(F)c1 (stereo not drawn)	-4.8	-16.3	2.0
COc1ccc(OCC(=O)NCc2cc(-c3ccc4c(c3)OCO4)on2)cc1	-11.5	-7.8	3.0
O=C(O)c1ccc(C2Nc3c(F)cc(F)cc3C3C=CCC32)cc1 (stereo not drawn)	5.8	/	18.1
COc1ccc2[nH]c3c(c2c1)CCN(C(=O)c1cc2ccccc2s1)C3c1ccc(COC(C)=O)o1 (stereo not drawn)	0.7	-6.7	13.4
CCc1nc(N2CCN(C(=O)COc3ccc(Cl)cc3)CC2)c2c3c(sc2n1)CCCC3	-2.2	-3.2	-9.1
N#CC(C(=O)C(F)(F)F)c1nc2ccccc2s1 (stereo not drawn)	43.8*	/	1.3
CCC1=NN2C(=N)/C(=C\c3ccc(OC)c(OC)c3OC)C(=O)N=C2S1	-2.1	43.7*	-1.8
O=C1/C(=C/c2csnn2)CCOc2cc(Br)ccc21	-5.9	53.0*	13.0
CO/N=C(/C(=O)NC(C)CC(C)C)c1csc(NC=O)n1 (stereo not drawn)	-5.4	-3.9	2.1
CCOc1ccc(C2CC(c3ccc(C)cc3C)=NN2C(=O)CN2CCOCC2)cc1 (stereo not drawn)	1.3	1.4	-8.6
NC(=O)c1c(SCc2ccccc2)sc2c(O)cc(=O)[nH]c12	-7.7	-5.7	9.9
Cc1ccc(C)c(-n2nc(-c3ccc([N+](=O)[O-])cc3)cc2C(=O)NCCC(c2ccccc2)c2ccccc2)c1	-11.0	-3.4	-0.7
CC(C)=CC1C(C(=O)N2CCN(C(=O)c3ccccc3O)CC2)C1(C)C (stereo not drawn)	-9.8	/	1.4
O=C1Nc2ccccc2C1C=NN1CCOCC1 (stereo not drawn)	-3.2	-7.3	51.4*
N#Cc1c(N)oc(-c2cccs2)c1-c1cccs1	54.6*	/	-0.5
CC(C)Oc1ccc(S(=O)(=O)N2CCCCC2)cc1NC(=O)CSc1nncn1C1CC1	-0.8	55.7*	-3.9
O=c1c2nc(N3CCOCC3)sc2c(-c2ccccc2)nn1Cc1ccc(Cl)cc1	-9.9	-9.8	-4.2
Cc1c(Cl)cccc1NC(=O)C(C#N)C(=O)COc1ccc(F)cc1 (stereo not drawn)	-2.7	-14.7	22.3
SMILES	hcGAS lum	mcGAS inh	NPYLR7 agonist
N#CC(C#N)=CC(=N)C(C#N)c1cc(O)c(O)c(O)c1 (stereo not drawn)	12.4	51.1*	6.8
COc1ccc(S(=O)(=O)c2cnc(SCC(=O)NCc3ccc(Cl)cc3)[nH]c2=O)cc1	-2.3	-5.1	-2.0
Cc1cc2nc3c(=O)[nH]c(=O)nc-3n(C)c2cc1C=O	-5.2	/	-1.1
Nc1ncnc2c1ncn2[C@@H]1O[C@H](CO)[C@@H](O)[C@H]1O	1.0	/	52.0*
CC(C)N=C(N)N=C(N)Nc1ccc(Cl)cc1	-3.8	/	5.6
C#CCOCC(O)CN(Cc1cccn1Cc1ccccc1C)C1CC1 (stereo not drawn)	-4.6	41.1*	35.2
CCN(CC)c1ccc2cc(C(N)=O)/c(=N\NC(N)=S)oc2c1	-6.8	3.2	130.4*
COCCCNCc1c(-c2ccc(F)cc2)noc1N1CCOCC1	-2.8	/	46.2*
CN(C)Cc1c2ccccc2cc2ccccc12	0.6	/	2.2
CCCCNC(=O)CCCCCNC(N)=O	-3.5	/	55.1*
CN(C)c1ccc(/C=C2/C(=O)NC(=O)N(Cc3ccccc3)C2=O)cc1	11.0	-3.1	4.9
CN(C)CCN(Cc1ccccc1)C(=O)c1cc(-c2ccccc2F)nc2cc(-c3ccccc3)nn12	1.6	-3.9	-10.5
O=C(O)c1ccc2c(c1)C1C=CCC1C(c1ccc(Br)cc1)N2 (stereo not drawn)	76.7*	100.3*	-7.2
O=C(NCc1ccccn1)c1ccc(NC(=O)c2ccco2)cc1	-13.9	/	18.9
COc1cc(C=C(C#N)S(=O)(=O)c2ccc(Cl)cc2)cc2c1OCCO2	-3.8	/	0.9
CC(C)NC(=O)c1ccccc1-c1ccnc2[nH]ccc12	5.6	0.7	-1.1
CC[n+]1c(C)cc(Cl)c2ccccc21	-7.5	-5.4	0.7
CN(C)Cc1ccc2ccc3cccc4ccc1c2c34	83.7*	/	1.3
Cc1ccccc1C1c2cccn2CCCN1Cc1cccc(C(F)(F)F)c1 (stereo not drawn)	-5.9	-6.4	18.3
O=C(NN1C(=O)C2C3C=CC(C4CC34)C2C1=O)c1cccc(Cl)c1 (stereo not drawn)	-3.7	84.9*	6.0
